# High-throughput results (PubChem)
# Compounds with a hit are over-represented: about 2.8% of the library has one in this group of screens.
# KDM5B inh: KDM5B demethylase inhibition; Q9UGL1; KDM5B demethylase, FDH-coupled NADH fluorescence (FDH is formaldehyde dehydrogenase); Potency, µM (series often up to 57.7 µM), hits mostly inhibitors; hit rate 2.6% among 220,000; further: potency means the concentration at half of the fitted maximal effect; 0% is about no effect; nearly all actives have a fitted effect of over 70% in size
#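 Here, H3K4me3 peptide (12.5 µM in substrate mix) is demethylated by KDM5BΔAP, 200 nM final, after 10 min compound exposure. Formaldehyde product is coupled through FDH (0.25 U/mL in mix) to NADH fluorescence; 30-min ΔRFU feeds dose-response curves.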
# SNCA expr inh: inhibitors of alpha-synuclein (SNCA) gene expression; HEK-293 SNCA-luciferase knock-in, luminescence, 24 h; Potency, µM (highest dose often 57.2 µM), for the others: top-dose activity change, negative = inhibition, most hits filed as inhibitors; hit rate 0.17% among 140,000;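 further: potency means the concentration at half of the fitted maximal effect; plate controls were DMSO cells for no effect and cell-free wells for full effect; nearly all actives have a fitted effect of over 45% in size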
# IP6K1 inh: IP6K1 kinase inhibition; activity change, % (series mostly up to about 58 µM); Q92551; hit rate 0.81% among 140,000; AID 1645851; IP6K1 kinase, ADP-Glo luminescence, 2 h; hits give low values; in the data active means activity change below about -25%; further: on the % scale 0 is the no-effect control and ±100 the full control effect
# Target sequence (Q92551 whole entry, looked up): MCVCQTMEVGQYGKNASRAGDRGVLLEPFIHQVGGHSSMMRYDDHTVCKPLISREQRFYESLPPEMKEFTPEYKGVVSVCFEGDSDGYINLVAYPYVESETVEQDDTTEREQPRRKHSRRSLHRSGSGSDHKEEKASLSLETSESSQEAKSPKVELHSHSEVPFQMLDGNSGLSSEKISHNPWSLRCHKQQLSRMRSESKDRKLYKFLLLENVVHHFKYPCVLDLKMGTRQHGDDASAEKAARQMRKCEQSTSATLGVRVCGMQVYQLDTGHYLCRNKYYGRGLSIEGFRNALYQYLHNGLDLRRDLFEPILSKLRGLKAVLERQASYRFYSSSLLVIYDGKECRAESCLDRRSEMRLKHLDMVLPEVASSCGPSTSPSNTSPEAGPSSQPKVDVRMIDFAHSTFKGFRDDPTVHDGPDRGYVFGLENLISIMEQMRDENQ
#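 ADP-Glo luminescence measures ADP made by human IP6K1 during a 2 h RT reaction with ATP/IP6 (mix at 1.3 mM/130 uM); top library doses 57.5 and 19.1 uM final.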
# HEK293 viab: reduces viability of HEK-293 SNCA reporter cells. HEK-293-SNCA-luc viability, GF-AFC fluorescence, 24 h. Potency, µM (series often up to 57.1 µM), for the others: at the highest dose activity change, negative = cytotoxicity, usual class: cytotoxic. hit rate 0.12% among 150,000;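 further: potency means the concentration at half of the fitted maximal effect; 0% = DMSO-treated cells and -100% = medium-only wells without cells; nearly all actives have a fitted effect of over 30% in size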
#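 Cytotoxicity counterscreen: after 24 h compound treatment of genome-edited SNCA-luciferase HEK-293 cells, live-cell protease substrate GF-AFC read by fluorescence after 30 min; activity scaled between DMSO (0%) and medium-only (-100%), curves Hill-fitted.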
# The depositor's hits bear a star; i = inactive; ? = inconclusive; · = no result given; ! = not confirmed by another sample; [ ] = dose if it differs, or a comment. Unless noted, the call rests on the fitted dose curve; in most records, active means well fitted curve in the direction sought with a large enough effect; inconclusive means small, poorly fitted or top-dose-only effect, or another doubt; inactive means no such curve, though single readings can be large; an effect the other way counts as inactive or inconclusive.
SMILES,KDM5B inh,SNCA expr inh,IP6K1 inh,HEK293 viab
COCCNc1nc2c(S(=O)(=O)c3ccc(C)cc3)nnn2c2ccccc12,79µM*,8%,-3,9%
CNc1ncc(CN(C)C(=O)c2cc(S(N)(=O)=O)ccc2F)cn1,22µM*,-11%,-2,-14%
COC[C@@H]1CCCN1Cc1cc2ccc(C)cc2nc1-c1ccc(OC)cc1,22µM*,25%,-11,-13%
CC(=O)c1ccc(NC(=O)c2cc(-c3ccccn3)nc3ccccc23)cc1,i,·,·,·
COc1ccc(-c2nc3cnccn3c2NCCC(=O)Nc2ccc(C)cc2C)cc1,25µM*,32%,1,?
CN(C)Cc1nnc(C2CCN(C(=O)c3nc(N)nc4c3CCCC4)CC2)n1C,25µM*,-2%,1,5%
CCC(C(=O)NCCn1ccn2nc(-c3ccc(OC)cc3)cc2c1=O)c1ccccc1 (stereo unspecified),20µM*,1%,-2,-29%
O=C(NCCCn1ccnc1)c1ccc(-c2ccccc2)cc1,i,·,·,·
CNC(=O)c1cc(-c2ccc(N3CCOCC3)cc2)cc2c1OCCN2Cc1cccnc1,i,-26%,-8,9%
COCC1CN(C)CC12CCN(Cc1ccc(OC)cc1)CC2 (stereo unspecified),?,-8%,15,-2%
N#Cc1cccc(-c2cn3c(n2)N(C(=O)c2cccc(F)c2)CCC3)c1,22µM*,53%,4,-6%
c1cnc2nc(-c3ccsc3)[nH]c2c1,32µM*!,22%[87.6 µM],7,-17%[87.6 µM]
CCN1CC(Nc2ccc(-c3nc(CCCc4ccccc4)no3)cn2)CC1=O (stereo unspecified),28µM*,4%,10,7%
COc1ccc(S(=O)(=O)NC[C@@H]2C=C(C)[C@H](CC(=O)N3CCN(c4ccccn4)CC3)C[C@H]2C(C)C)cc1,28µM*,?,-4,?
O=C1NCCCc2[nH]c(-c3cnn(-c4cccc(F)c4)c3)nc21,28µM*,76%,-3,-17%
NC(=O)c1ccc(CC2CCN(S(=O)(=O)c3ccc4c(c3)CCC4)CC2)cc1,i,-2%,-16,2%
O=C(N[C@H]1CO[C@H]2[C@@H]1OC[C@@H]2Nc1nccc(-c2cccs2)n1)c1ccc(C(F)(F)F)cc1,?,?,-1,-3%
O=[S+]([O-])(NC1CCN(c2nc3ncccc3o2)CC1)c1cccs1,22µM*,-8%,-2,5%
COc1cccc(NC(=O)N2CCc3nc4cc(-c5ccccc5Cl)[nH]n4c(=O)c3C2)c1,25µM*,?,4,-2%
COc1ccc(-c2cc3c(ccn3C)c(C(=O)NCc3cccnc3)n2)cc1OC,35µM*,60%[87.6 µM],0,-20%[87.6 µM]
O=C(C1CCCN1[S+](=O)([O-])c1ccccc1)N1CCC(c2nc3ccncc3[nH]2)CC1 (stereo unspecified),·,28%,18,6%
COCC(=O)N1C[C@H](NC(=O)C(=O)c2cccn2C)[C@@H](C2CC2)C1,i,6%,1,-1%
COc1ccc(-c2cccc(C(=O)O)c2)cc1,i,·,·,·
COCCCNc1ccc2nnc(-c3ccccn3)n2n1,?,2%[87.6 µM],-9,10%[87.6 µM]
COCCCNc1nc2c([S+](=O)([O-])c3ccc(OC)cc3)nnn2c2ccccc12,32µM*,34%,15,4%
SMILES,KDM5B inh,SNCA expr inh,IP6K1 inh,HEK293 viab
COC[C@@H]1CN(c2cnccn2)C[C@H]1C(=O)NCC1CC1,18µM*,-14%,0,1%
COc1ccc(-c2nccn3cc(C(=O)O)nc23)cc1,28µM*,-5%,-10,10%
O=C(NC1CCN(c2cc(-c3cccs3)[nH]n2)C1)c1cccc(Br)c1 (stereo unspecified),7.9µM*,?,2,?
CN(Cc1ccc2nsnc2c1)Cc1cn(-c2ccccc2)nn1,i,11%,-17,-2%
C1=C(c2cc(-c3cccc(N4CCOCC4)c3)cn3cncc23)CCOC1,?,25%[87.6 µM],-2,-1%[87.6 µM]
COc1ccc(-c2cc(-c3cnn(C)c3)cn3cncc23)cc1,35µM*,-27%[87.6 µM],-16,-14%[87.6 µM]
Cc1ccsc1/C=C(/C#N)C(N)=S,i,·,·,·
Cc1ccc(-c2ccc3nnc(CNC(=O)c4cnccn4)n3n2)cc1,13µM*,-1%,13,8%
CN(Cc1cccs1)C(=O)c1cccc(S(=O)(=O)N(C)C)c1,i,·,·,·
O=c1cc(-c2ccccn2)oc2c(NCc3ccccc3)nccc12,40µM*,-11%[87.6 µM],-20,-3%[87.6 µM]
COc1cccc(-c2csc(NCC(C)C)n2)c1,i,·,·,·
CCOc1ccc2c(n1)CCN(C(=O)Cc1ccccc1)C2,i,29%,-10,-9%[12.5 µM]
CC(C)c1noc(-c2ccn3c(CNC(=O)c4ccco4)nnc3c2)n1,28µM*,-19%,3,-20%
COc1ccc(C(=O)N2CCCC3(C2)Nc2cccnc2NC3=NCc2ccccc2)cn1 (stereo unspecified),?,-4%,14,-11%
COCCNC(=O)c1cc(-c2ccccc2F)cc2c1OCCN2Cc1cccnc1,32µM*,-15%[87.6 µM],-15,?
Cc1cc(C)n2nc(C(=O)N3CCCC4(CNC(=O)O4)C3)cc2n1 (stereo unspecified),25µM*,?,-3,12%
COc1ccc(Cl)cc1-c1ccc2c(c1)C(=O)N1CCN(C(=O)c3cccs3)C[C@@H]1C(=O)N2,28µM*,-18%,21,-6%
O=C(O)CCC1CCN(c2cc(NC3CC3)ncn2)CC1,i,1.1µM*,2,-6%
N#Cc1cccc(-c2cn3c(n2)N(C(=O)c2cnccn2)CCC3)c1,?,37%,8,1%
COc1ccc2c(C)cc(SCC(=O)NCc3ccc(F)cc3)nc2c1,i,·,·,·
COc1ccccc1CNC(=O)[C@@H]1Cc2cn(C)c3cccc(c23)[C@H](CC(C)C)N1,35µM*,?,-5,?
N#Cc1ccc(CN2CCCCCCNC(=O)[C@@H]3C[C@@H](C(=O)NCCc4cnc[nH]4)C[C@@H]32)cc1,20µM*,-10%,0,0%
Cc1ccc(Nc2nc(N)c(C(=O)c3ccccc3Cl)s2)c(C)c1,i,·,·,·
Cc1ccc(NC(=O)N2CCc3c(c4cc(F)ccc4n3C)C2)cc1,14µM*,18%,-3,?
CCCCCCCCCCCCCCCCCC(=O)O,·,-41%[25.6 µM],-7,-3%[23.9 µM]
COc1ccc(-c2cc3nc(C)c(CCC(=O)NCc4ccc5c(c4)OCO5)c(C)n3n2)c(OC)c1,i,·,·,·
Cn1cc(CN(C(=O)c2ccc3nc(-c4ccccc4)cn3c2)C2CC2)cn1,?,19%,-11,2%
